Measured values: PubChem BioAssay (NCI)
Several values for one entry are separate records, joined by “and”; a condition that tells them apart may be missing. Identical values can stand only once. About 79,000 compounds went through this panel and 15% of them were active in at least one assay; those are over-represented in the sample as a whole. A number with no mark means an inactive call. Activity calls are given as the source filed them. Rule as the data show it: active = growth inhibition above about 70%; inactive = the rest.

Assays:
[1] = NCI Yeast Anticancer Drug Screen. Data for the rad52 strain (AID 147);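 also: 0% = growth of vehicle-treated control cultures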; conditions: S. cerevisiae rad52 mutant growth inhibition, stronger effect = higher value
Summary of the method: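 Genetically altered yeast (DNA damage repair defect) treated with compound; inhibition calculated relative to vehicle.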

[2] = NCI Yeast Anticancer Drug Screen. Data for the wt1 strain (AID 149);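 also: 0% = growth of vehicle-treated wt1 cultures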; conditions: S. cerevisiae wt1 strain (SPY 50644) growth inhibition, stronger effect = higher value
Summary of the method: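 Readout: yeast growth inhibition, normalised to vehicle controls, in the wt1 strain exposed to test compounds.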

[3] = NCI Yeast Anticancer Drug Screen. Data for the rad50EPP+ strain (AID 151);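 also: 0% = growth of vehicle-treated control cultures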; conditions: S. cerevisiae rad50 mutant strain, stronger effect = higher value
Summary of the method: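 Strain rad50EPP+; compound exposure; % growth inhibition vs vehicle.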

[4] = NCI Yeast Anticancer Drug Screen. Data for the mgt1 strain (AID 153); conditions: S. cerevisiae mgt1 mutant growth inhibition, stronger effect = higher value
Summary of the method: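 Read-out: yeast growth inhibition vs vehicle control. Strain mgt1, drawn from a panel altered in DNA damage repair or cell cycle control.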

[5] = NCI Yeast Anticancer Drug Screen. Data for the rad50 strain (AID 155);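 also: 0% = growth of vehicle-only cultures of the same strain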; conditions: S. cerevisiae rad50 strain growth inhibition, stronger effect = higher value
Summary of the method: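 Compounds were tested on a yeast strain with an engineered DNA damage repair alteration; the reported value is growth inhibition normalised to vehicle treatment.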

[6] = NCI Yeast Anticancer Drug Screen. Data for the mec2-1 strain (AID 157); conditions: S. cerevisiae mec2-1 strain, stronger effect = higher value
Summary of the method: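 Cells of the genetically defined mec2-1 yeast strain are incubated with test compound. Inhibition of growth is calculated against vehicle-treated controls.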

[7] = NCI Yeast Anticancer Drug Screen. Data for the rad14 strain (AID 159);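 also: 0% = growth of vehicle-treated control cultures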; conditions: S. cerevisiae rad14 strain growth inhibition, stronger effect = higher value
Summary of the method: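 Compound-treated yeast with a defined DNA-repair lesion; growth inhibition normalised to vehicle-treated cultures.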

[8] = NCI Yeast Anticancer Drug Screen. Data for the sgs1 mgt1 strain (AID 161);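 also: 0% = growth of cultures given vehicle only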; conditions: S. cerevisiae sgs1 mgt1 strain, stronger effect = higher value
Summary of the method: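 Mutant yeast exposed to compound; growth scored against vehicle-only wells.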

[9] = NCI Yeast Anticancer Drug Screen. Data for the CLN2oe strain (AID 163);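 also: 0% = growth of vehicle-only control cultures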; conditions: S. cerevisiae CLN2oe strain, stronger effect = higher value
Summary of the method: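 Strain altered in cell-cycle control, incubated with compound; growth compared to solvent-treated controls.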

[10] = NCI Yeast Anticancer Drug Screen. Data for the cln2 rad14 strain (AID 165);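 also: 0% = growth equal to vehicle treated cultures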; conditions: S. cerevisiae cln2 rad14 strain, stronger effect = higher value
Summary of the method: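 The screen exposed genetically defined yeast (cln2 rad14) to test compounds and scored growth inhibition relative to vehicle-treated controls.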

[11] = NCI Yeast Anticancer Drug Screen. Data for the bub3 strain (AID 167); conditions: S. cerevisiae bub3 mutant strain, stronger effect = higher value
Summary of the method: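 Growth of a checkpoint-deficient yeast mutant is measured after compound exposure. Values represent inhibition relative to vehicle.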

[12] = NCI Yeast Anticancer Drug Screen. Data for the wt2 strain (AID 169);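 also: 0% = growth of vehicle-treated yeast cultures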; conditions: S. cerevisiae wt2 strain growth inhibition, stronger effect = higher value
Summary of the method: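 Steps: yeast strain treated with compound; growth recorded; inhibition calculated relative to cultures given vehicle alone.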

[13] = NCI Yeast Anticancer Drug Screen. Data for the mlh1 strain (AID 171);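 also: 0% = growth of vehicle-treated control cultures of the same strain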; conditions: S. cerevisiae mlh1 strain growth inhibition, stronger effect = higher value
Summary of the method: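 Yeast screen: mutant strain plus compound, growth scored against vehicle control wells.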

[14] = NCI Yeast Anticancer Drug Screen. Data for the sgs1 strain (AID 173);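 also: 0% = growth of vehicle-only control cultures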; conditions: S. cerevisiae sgs1 mutant, stronger effect = higher value
Summary of the method: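 Inhibition of yeast growth served as the measure. The mutant strain was treated with each compound, and growth was normalised to cultures receiving vehicle alone.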

[15] = NCI Yeast Anticancer Drug Screen. Data for the mlh1 rad18 strain (AID 175); conditions: S. cerevisiae mlh1 rad18 strain growth inhibition, stronger effect = higher value
Summary of the method: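 Compound-treated yeast growth, normalised to vehicle controls. Strain bears defined DNA repair mutations.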

[16] = NCI Yeast Anticancer Drug Screen. Data for the rad18 strain (AID 177); conditions: S. cerevisiae rad18 mutant growth inhibition, stronger effect = higher value
Summary of the method: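 Inhibition values reflect reduced yeast growth compared with vehicle-treated controls, using a strain engineered with a DNA damage repair defect.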

[17] = at 5.0 µM (retest, dose inferred, filed as 0.5)
[18] = at 50.0 µM (retest, dose inferred, filed as 5.0)

**Q.** What does the source list for `CN(C)CCSC1=Nc2ccc(Cl)cc2C(c2ccccc2Cl)=NC1`?
**A.** growth inhibition ([1]; at 1.2 µM): -1%; growth inhibition ([1]; at 3.7 µM): -8%; growth inhibition ([1]; at 11.0 µM): 3%; growth inhibition ([1]; at 33.0 µM): 4%; growth inhibition ([1]; at 100.0 µM): 51%; growth inhibition ([2]; at 1.2 µM): -1%; growth inhibition ([2]; at 3.7 µM): -1%; growth inhibition ([2]; at 11.0 µM): 0%; growth inhibition ([2]; at 33.0 µM): 2%; growth inhibition ([2]; at 100.0 µM): -1%; growth inhibition ([3]; at 1.2 µM): -3%; growth inhibition ([3]; at 3.7 µM): -2%; growth inhibition ([3]; at 11.0 µM): -2%; growth inhibition ([3]; at 33.0 µM): -3%; growth inhibition ([3]; at 100.0 µM): 0%; growth inhibition ([4]; at 1.2 µM): -2%; growth inhibition ([4]; at 3.7 µM): -1%; growth inhibition ([4]; at 11.0 µM): 0%; growth inhibition ([4]; at 33.0 µM): 6%; growth inhibition ([4]; at 100.0 µM): 66%; growth inhibition ([5]; at 1.2 µM): -1%; growth inhibition ([5]; at 3.7 µM): 2%; growth inhibition [5, 17]: 12%; growth inhibition ([5]; at 11.0 µM): 2%; growth inhibition ([5]; at 33.0 µM): 8%; growth inhibition [5, 18]: 47%; growth inhibition ([5]; at 50.0 µM): 61.8% and 39.5%; growth inhibition ([5]; at 100.0 µM): 51%; growth inhibition ([6]; at 1.2 µM): -2%; growth inhibition ([6]; at 3.7 µM): -2%; growth inhibition [6, 17]: 3%; growth inhibition ([6]; at 11.0 µM): 0%; growth inhibition ([6]; at 33.0 µM): 9%; growth inhibition [6, 18]: 12%; growth inhibition ([6]; at 50.0 µM): -4.25% and -24.8%; growth inhibition ([6]; at 100.0 µM): 33%; growth inhibition ([7]; at 1.2 µM): 0%; growth inhibition ([7]; at 3.7 µM): 4%; growth inhibition ([7]; at 11.0 µM): 17%; growth inhibition ([7]; at 33.0 µM): 45%; growth inhibition ([7]; at 100.0 µM): 75% (active); growth inhibition [8, 17]: 11%; growth inhibition [8, 18]: 47%; growth inhibition ([8]; at 50.0 µM): 50% and 24.2%; growth inhibition ([9]; at 1.2 µM): -1%; growth inhibition ([9]; at 3.7 µM): -1%; growth inhibition ([9]; at 11.0 µM): 4%; growth inhibition ([9]; at 33.0 µM): 15%; growth inhibition ([9]; at 100.0 µM): 24%; growth inhibition [10, 17]: 4%; growth inhibition [10, 18]: 8%; growth inhibition ([10]; at 50.0 µM): 15.7% and -4.25%; growth inhibition ([11]; at 1.2 µM): -1%; growth inhibition ([11]; at 3.7 µM): -3%; growth inhibition [11, 17]: 0%; growth inhibition ([11]; at 11.0 µM): -3%; growth inhibition ([11]; at 33.0 µM): 9%; growth inhibition [11, 18]: 52%; growth inhibition ([11]; at 50.0 µM): 61.9% and 10.9%; growth inhibition ([11]; at 100.0 µM): 50%; growth inhibition ([12]; at 1.2 µM): -3%; growth inhibition ([12]; at 3.7 µM): -3%; growth inhibition ([12]; at 11.0 µM): -8%; growth inhibition ([12]; at 33.0 µM): -6%; growth inhibition ([12]; at 100.0 µM): 63%; growth inhibition ([13]; at 1.2 µM): -1%; growth inhibition ([13]; at 3.7 µM): -4%; growth inhibition ([13]; at 11.0 µM): -1%; growth inhibition ([13]; at 33.0 µM): -27%; growth inhibition ([13]; at 100.0 µM): 64%; growth inhibition ([14]; at 1.2 µM): -2%; growth inhibition ([14]; at 3.7 µM): -1%; growth inhibition ([14]; at 11.0 µM): 0%; growth inhibition ([14]; at 33.0 µM): 16%; growth inhibition ([14]; at 100.0 µM): 70% (active); growth inhibition [15, 17]: 4%; growth inhibition [15, 18]: 28%; growth inhibition ([15]; at 50.0 µM): 40.2% and 7.1%; growth inhibition ([16]; at 1.2 µM): -2%; growth inhibition ([16]; at 3.7 µM): -1%; growth inhibition ([16]; at 11.0 µM): 6%; growth inhibition ([16]; at 33.0 µM): 15%; growth inhibition ([16]; at 100.0 µM): 47%
